# Assay results taken from PubChem BioAssay AID651932 (Southern Research Specialized Biocontainment Screening …, 2012).
# A number with no mark means an inactive call. How the calls were made is not given here.
# Assay: RSV cytopathic effect inhibition in HEp-2, counter-screen for VEEV inhibitor project, HEp-2 cells, set 2 (AID 651932)
# Conditions: series mostly up to 25 µM; inhibition: at the top concentration
row,Compound,inhibition [%]
1,COc1ccc(NC(=O)c2cc([N+](=O)[O-])ccc2N=C2CN(C)CCN2C)cc1,3.17
2,CCN1CCN(C)CC1=Nc1ccc([N+](=O)[O-])cc1C(=O)Nc1ccccc1,12.7
3,CN1CCN(C)C(=Nc2ccc([N+](=O)[O-])cc2C(=O)Nc2ccccc2)C1,8.1
4,CCN1CCN(Cc2nc3ccc([N+](=O)[O-])cc3c(=O)n2-c2ccccc2F)CC1,11.3
